This is a sample that favours compounds with a hit; in the whole collection about 1.1% have one here.
CBFb RUNX1 block = blocks binding between human CBF-beta and RUNX1; Q01196+Q13951; AlphaScreen CBFb-His/RUNX1-biotin binding, biochemical; Potency, µM (titrated, usually from 59.8 µM), for inactives: at the top dose activity, negative = inhibition, hits mostly inhibitors; 230,000 tested, under 10 active; AID 1477; note: % of control where 0% means no effect
Target sequence (Q01196 whole entry, looked up): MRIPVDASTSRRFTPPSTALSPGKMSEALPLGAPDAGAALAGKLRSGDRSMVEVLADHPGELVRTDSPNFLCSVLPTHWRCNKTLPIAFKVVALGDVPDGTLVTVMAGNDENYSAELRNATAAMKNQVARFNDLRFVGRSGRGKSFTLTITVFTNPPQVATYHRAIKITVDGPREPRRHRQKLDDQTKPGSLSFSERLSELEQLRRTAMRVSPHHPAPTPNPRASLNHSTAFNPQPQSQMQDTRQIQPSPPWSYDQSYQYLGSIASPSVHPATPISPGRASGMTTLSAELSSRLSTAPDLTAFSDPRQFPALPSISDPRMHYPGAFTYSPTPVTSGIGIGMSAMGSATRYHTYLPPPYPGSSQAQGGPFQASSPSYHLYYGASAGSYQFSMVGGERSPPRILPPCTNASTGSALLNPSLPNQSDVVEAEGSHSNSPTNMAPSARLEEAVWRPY
Target sequence (Q13951 whole entry, looked up): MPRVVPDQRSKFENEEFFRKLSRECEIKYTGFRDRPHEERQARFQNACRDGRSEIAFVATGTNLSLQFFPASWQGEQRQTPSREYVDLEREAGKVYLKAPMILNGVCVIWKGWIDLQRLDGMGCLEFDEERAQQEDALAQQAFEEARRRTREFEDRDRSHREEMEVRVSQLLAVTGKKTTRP
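Compounds were screened at multiple concentrations against a preformed CBF-beta(His)/RUNX1(biotin) complex (30 nM of each) for 15 min at room temperature, followed by 90 min with nickel and streptavidin beads and AlphaScreen reading.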
MBNL1-CUG inh = blocks human MBNL1 binding to CUG repeat RNA; Potency, µM (titrated, usually from 57.5 µM), for the others: top-dose activity change, negative = inhibition, usual class: inhibitors; 0.036% of 280,000 active; TR-FRET MBNL1-His/biotin-(CUG)12 binding, 665/545 ratio; AID 2675; active = well fitted inhibition curve with a large enough effect in the signal ratio, with a control signal flat, not every such curve was filed as active; inconclusive = small, poorly fitted or top-dose-only effect, or effect the other way, or a change in a side signal; inactive = no such curve, though single readings can be large or run the other way; the % refers to the signal ratio; note: potency is the fitted concentration of half-maximal effect; % is set by controls: 0 for no effect and ±100 for the full control effect
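Compound titration spanned 92 nM–58 uM against the MBNL1-His/biotin-(CUG)12 complex. After 60 min at room temperature with 5 nM streptavidin-XL665 and 0.055 ng/ul terbium anti-His, ratiometric 665/545 nm emission (Ex 340 nm) normalized to controls.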
HttQ103 aggreg = inhibitors of mutant huntingtin aggregate formation in PC12 cells | AID 1688 | PC12 HttQ103-GFP aggregates, Acumen cytometry, 40 h | 1.1% of 220,000 active | Potency, µM (doses to about 46.1 µM), inactives show at the highest dose activity change, negative = inhibition, usual class: inhibitors; note: potency is the fitted concentration of half-maximal effect; % is set by controls: 0 for no effect and ±100 for the full control effect; nearly all actives have a fitted effect of over 60% in size
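PC12 cells with ecdysone-inducible HTT exon1 Q103-GFP, induced by 100 nM tebufenozide, given compounds in a concentration series. GFP aggregates (1–25 um, 6 SD above background) counted in lysates by laser-scanning cytometry, 488 nm excitation.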
HTT cytoprotect = Huntington cell model cytoprotection by ATP luminescence; PC12 HTT-Q103 induced, cytoprotection, ATP luminescence, 40 h; Potency, µM (top dose mostly 56.4 µM), for inactives: cytoprotection (ATP increase), most hits filed as activators; 0.14% of 230,000 active; note: potency is the fitted concentration of half-maximal effect; % of control where 0% means no effect; nearly all actives have a fitted effect of over 45% in size
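PC12 cells with ecdysone-inducible HTT exon 1 Q103-GFP, induced with 100 nM tebufenozide and co-treated with library compounds in a dose series (1536-well, 1500 cells/well). Cytoprotection read as ATP content by ATPlite luminescence.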
LMNA splice mod = changes lamin A minigene splicing in HeLa cells; AID 1487; HeLa LMNA splicing GFP/RFP minigene ratio, 48 h; Potency, µM (titrated, usually from 46.1 µM), for inactives: at the highest dose ratio change, negative = inhibition, actives largely listed as inhibitors; 0.01% of 200,000 active; active = well fitted inhibition curve with a large enough effect in the signal ratio, with a control signal flat, not every such curve was filed as active; inconclusive = small, poorly fitted or top-dose-only effect, or effect the other way, or a change in a side signal; the % refers to the signal ratio; note: potency is the fitted concentration of half-maximal effect; % is set by controls: 0 for no effect and ±100 for the full control effect
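S3 HeLa stable clones carrying a lamin A-EGFP splicing minigene plus DsRed2 were seeded at 600 cells/well in Opti-MEM with 2% FBS, pin-dosed and incubated 48 h at 37°C. Acumen cytometry (488 nm) gave the GFP/RFP total-intensity ratio.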
NPSR antagonist = antagonists of human neuropeptide S receptor cAMP signaling. Q6W5P4. 1% of 220,000 active. Potency, µM (top dose mostly 38.3 µM), inactives show at the highest dose activity change, negative = inhibition, most hits filed as inhibitors. CHO-NPSR cells, cAMP TR-FRET, antagonist mode; note: potency is the fitted concentration of half-maximal effect; % is set by controls: 0 for no effect and ±100 for the full control effect; nearly all actives have a fitted effect of over 50% in size
The depositor's hits bear a star; ? = inconclusive; / = no result given; ! = not active in a repeat; [ ] = dose if it differs, or a comment. Unless noted, calls come from the whole dose curve; as a rule, active = well fitted curve in the direction sought with a large enough effect; inconclusive = small, poorly fitted or top-dose-only effect, or another doubt; inactive = no such curve, though single readings can be large; an effect the other way counts as inactive or inconclusive.

SMILES | CBFb RUNX1 block | MBNL1-CUG inh | HttQ103 aggreg | HTT cytoprotect | LMNA splice mod | NPSR antagonist
CCOC(=O)c1sc2ccccc2c1S(=O)(=O)N1CCN(c2cccc(C)c2)C(C)C1 (configuration not stated) | / | / | / | / | -7.2%[46 µM] | /
O=[N+]([O-])c1cccc(S(=O)(=O)Nc2nc3ccccc3nc2Nc2cccc(S(=O)(=O)N3CCCCC3)c2)c1 | 3.6% | -1.5% | ? | 39.0%[10 µM] | ? | 6.31µM*
Cc1ccc(CNC(=O)CCCNS(=O)(=O)c2cccc3nonc23)cc1 | -6.3% | ? | 7.7% | 24.5% | 1.1% | -3.8%[46.1 µM]
COC(=O)[C@@H]1CC[C@H](C)[C@@H](c2ccc(C)cc2)N1C(=O)c1ccc(/C=N\O[C@@H](C)CN2CCCCc3nc(C)c(C)cc32)cc1 | ? | / | / | 12.1%[10 µM] | / | /
CC1CCN(CC[C@@H]2CCCN2S(=O)(=O)c2cccc(O)c2)CC1 | / | / | / | 13.3%[1.9 µM] | / | /
O=C(Nc1cc(F)ccc1F)C1COc2ccccc2C1 (configuration not stated) | / | / | / | / | -2.1%[46 µM] | /
CCCn1c(SCC(=O)NCc2ccc(C)cc2)n[nH]c1=O | 1.4% | -6.5% | 18.2% | / | / | 8.6%
O=C(Oc1c(CN2CCOCC2)cc(Cl)c2cccnc12)c1ccccc1F | ? | / | ? | -47.1%[10 µM] | ? | 7.94µM*
CC(C)(C)C(=O)Nc1sc(-c2ccccc2)cc1C(=O)O | -9.6% | 33.6% | -2.6%[9.22 µM] | 29.7%[10 µM] | / | 12.6µM*
O=[N+]([O-])c1cc2c(c(CSc3nnc(Nc4ccccc4)s3)c1)OCOC2 | -4.5% | 12.8% | 8.2% | 21.8% | ? | -16.3%[46.1 µM]
O=C(CSc1nc(-c2ccccc2F)nc2nc[nH]c12)Nc1c(Cl)cc(Cl)cc1Cl | 6.2% | 12.5% | -8.4% | 25.6%[10 µM] | 0.2% | 5.01µM*
CCN1C/C(=C/c2cccc([N+](=O)[O-])c2)C(=O)/C(=C/c2cccc([N+](=O)[O-])c2)C1 | 2.9% | 24.7% | ? | -23.4%[10 µM] | ? | 2.51µM*
O=C(CCl)Nc1ccc(-c2ccccc2)cc1 | 18.5% | / | 17.8µM* | -6.6% | / | -19.1%
COc1ccc(S(=O)(=O)Nc2cc(Sc3ncn[nH]3)c(O)c3ccccc23)cc1 | -1.8% | ? | -25.4%[9.22 µM] | -119.0% | ? | ?
Cc1ccc(S/C=C\C(=O)c2ccccc2)cc1 | 0.3% | -6.2% | -17.3% | -77.4% | ? | 12.6µM*
Cc1cc(C)cc(OC(=O)c2snnc2C)c1 | / | / | / | / | 9.9%[46 µM] | /
COc1cccc(CNC(=O)CN2C(=O)N(c3ccc(C)cc3C)S(=O)(=O)c3ccccc32)c1OC | / | / | / | / | -2.1%[46 µM] | /
CC(c1ccon1)N(C)Cc1cn(Cc2ccccc2)nc1-c1ccc2c(c1)OCO2 (configuration not stated) | 7.3% | -5.5% | 14.1µM* | -73.6% | / | ?
C[C@@H](N)/C(N)=N/O | / | / | / | -8.8%[10 µM] | / | /
CC1(C)OC2OC(C(=O)N/N=C/c3cc(Br)ccc3O)C3OC(C)(C)OC3C2O1 (configuration not stated) | -10.8% | 14.0% | 10µM* | 16.4%[10 µM] | ? | 1.2%
CN1/C(=C/C(=O)c2cccs2)Sc2ccccc21 | 25.5% | ? | -5.7% | -110.3% | -3.0% | -9.8%[46.1 µM]
COc1ccc(CNc2ncnc3cc(Cl)ccc23)cc1 | 11.5% | 5.4% | 14.1µM* | -24.3% | / | 6.9%
CCCc1ccc(-c2cc(C(=O)NC3=NCCS3)c3ccccc3n2)cc1 | -1.5% | -18.7% | 3.98µM* | -28.2%[10 µM] | ? | ?
C=CCN1c2ccccc2[C@]23C[C@@H](C(=O)OC)N(S(=O)(=O)c4c(C)noc4C)C2=NC(C(=O)OC)=C(C(=O)OC)[C@H]13 | -4.5%[13.1 µM] | / | / | -10.1%[10 µM] | 2.3%[9.22 µM] | /
O=C(CCC1N=C2c3ccccc3N=C(SCc3cccc(F)c3)N2C1=O)NCc1cccs1 (configuration not stated) | / | / | / | / | 26.6%[46 µM] | /
SMILES | CBFb RUNX1 block | MBNL1-CUG inh | HttQ103 aggreg | HTT cytoprotect | LMNA splice mod | NPSR antagonist
C1CCC(C(CC2CCCCN2)C2CCCCC2)CC1 (configuration not stated) | 8.3% | 12.6% | 25.1µM*! | -98.8% | ? | 12.6µM*
NC(=O)c1c(-c2ccc(Cl)cc2Cl)csc1NC(=O)Cc1ccccc1 | -1.2% | / | 11.2µM* | -0.4%[10 µM] | ? | -19.1%
O=C(CCc1ccccc1)n1nc(-c2ccccc2)nc1NCc1ccco1 | 0.8% | -6.4% | 25.1µM* | 6.3%[10 µM] | -12.2% | -11.7%[46.1 µM]
CCCn1nnnc1SCC(=O)NCc1ccc2c(c1)OCO2 | 0.8% | 18.5% | 0.0158µM* | -7.9%[10 µM] | -7.4% | -3.2%[7.67 µM]
COc1ccc(-c2c(C)c3ccc(O)c(CN4CCCC4)c3oc2=O)cc1 | / | / | / | / | -3.0%[46 µM] | /
O=C1CSC(=S)N1/N=C/c1cccnc1 | -6.3% | ? | 0.891µM* | / | / | 17.5%
CCOc1ccccc1-c1nnc2n1N=C(c1cc(OC)cc(OC)c1)CS2 | -2.6% | / | / | / | / | /
CC(=O)Nc1cn(-c2ccccc2)nc1-c1ccccc1 | 3.4% | 2.8% | -15.2% | -31.9% | ? | 4.9%
CN(C)C=Nc1ncc2c3ccccc3n(CCN(C)C)c2c1C#N | 2.9% | -14.9% | 2.82µM* | -28.5%[0.074 µM] | ? | -6.2%[46.1 µM]
Oc1ccc(O)cc1 | -18.6% | / | -12.6% | 31.6µM*! | ? | -7.6%[46.1 µM]
Cc1c(CCOC(=O)CC23CC4CC(CC(C)(C4)C2)C3)sc[n+]1CC(=O)c1ccccc1 | -0.4% | 8.5% | 32.5%[9.22 µM] | -8.8%[10 µM] | 0.8%[46 µM] | ?
O=C(NC(Nc1ncc(S(=O)(=O)c2ccc([N+](=O)[O-])cc2)s1)(C(F)(F)F)C(F)(F)F)c1ccc(Cl)cc1 | -5.8% | ? | ? | -11.5% | ? | 12.6µM*
CC(=O)O[C@H]1C(=O)[C@]2(C)[C@H]([C@H](OC(=O)c3ccccc3)[C@@]3(O)C[C@H](OC(=O)[C@@H](O)[C@@H](NC(=O)c4ccccc4)c4ccccc4)C(C)=C1C3(C)C)[C@]1(OC(C)=O)CO[C@@H]1C[C@@H]2O | / | / | / | -2.9% | / | /
C#Cc1cccc(Nc2ncnc3cc(OC)c(OC)cc23)c1 | 22.3% | / | / | -36.4% | / | /
Cc1cc2nc(SCC(=O)Nc3nonc3C)c3c(c2cc1C)CCCC3 | 8.8% | 0.9% | 16.6% | 3.2% | 2.7% | 7.94µM*
COc1ccc(C(=O)Nc2ccc(S(=O)(=O)N3CCCCC3)cc2)cc1OC | 2.3% | -3.3% | -4.0% | 4.5% | 12.4% | -14.1%[46.1 µM]
CC(=O)/C(=N/Nc1ccccc1[N+](=O)[O-])N1CCCc2ccccc21 | / | / | 11.2µM* | / | / | 7.5%[7.67 µM]
